Experimental findings from publication PMC8384837, “Expanding the binding specificity for RNA recognition by a PUF domain” are described below.

Holding throughout (test): yeast three-hybrid, YBZ-1, SC-Leu-His + 0.5 mM 3-AT, 4 days
Common to all, as to settings: tags: N-Gal4 AD-HA kept; label: inside an RPR1-promoter hybrid RNA with tandem MS2 sites; ssRNA

For one assay, the target named is PUM1 PUF domain R7-KRQ (Homo sapiens, UniProt Q14671 828-1176, S1079K;N1080R;E1083Q). In short, it runs like this:
(§1)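 Sequencing with Illumina followed PCR amplification of the repeat regions from transformants grown four days on SC-Leu (input) or SC-Leu-His + 0.5 mM 3-AT (selection). The transformants were strain YBZ-1 with a LexA–MS2 coat fusion and a HIS3 reporter, carrying Pumilio-1 PUF domain libraries and matching RNA elements. The interaction score is the log change in variant frequency from input to selection, computed in log2 with a pseudocount of 1 for absent variants.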

Another assay concerns the target PUM1 PUF domain R7-HHP (Homo sapiens, UniProt Q14671 828-1176, S1079H;N1080H;E1083P). Put shortly: as §1
For another assay, the target named is PUM1 PUF domain R1-SGR (Homo sapiens, UniProt Q14671 828-1176, R864G;Q867R). In short, it runs like this: as §1
The target in the next assay is PUM1 PUF domain R4-CNC (Homo sapiens, UniProt Q14671 828-1176, N971C;H972N;Q975C). Put shortly:
as §1

A further assay deals with PUM1 PUF domain R3-CYF (Homo sapiens, UniProt Q14671 828-1176, R936Y;Q939F). In short, it runs like this: as §1
The target in a further assay is PUM1 PUF domain R8-RHP (Homo sapiens, UniProt Q14671 828-1176, N1122R;Y1123H;Q1126P). Put shortly: as §1
A further assay addresses PUM1 PUF domain R5-QVR (Homo sapiens, UniProt Q14671 828-1176, C1007Q;R1008V;Q1011R). Put shortly: as §1
Another assay deals with PUM1 PUF domain R3-FSG (Homo sapiens, UniProt Q14671 828-1176, C935F;R936S;Q939G). In short, it runs like this:
as §1

A further assay concerns the target PUM1 PUF domain R4-CPC (Homo sapiens, UniProt Q14671 828-1176, N971C;H972P;Q975C). In short, it runs like this: as §1

Sequence of PUM1 PUF domain R7-HHP (Q14671 828-1176 S1079H/N1080H/E1083P): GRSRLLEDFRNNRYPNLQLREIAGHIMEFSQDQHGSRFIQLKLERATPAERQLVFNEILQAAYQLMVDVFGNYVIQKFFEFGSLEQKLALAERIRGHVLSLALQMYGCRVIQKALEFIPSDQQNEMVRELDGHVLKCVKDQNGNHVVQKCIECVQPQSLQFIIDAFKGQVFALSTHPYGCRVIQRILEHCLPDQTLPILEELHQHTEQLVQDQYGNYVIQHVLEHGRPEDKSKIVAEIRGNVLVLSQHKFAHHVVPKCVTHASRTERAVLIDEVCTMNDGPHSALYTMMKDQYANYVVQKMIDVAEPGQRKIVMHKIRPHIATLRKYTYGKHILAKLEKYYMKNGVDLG
Sequence of PUM1 PUF domain R8-RHP (Q14671 828-1176 N1122R/Y1123H/Q1126P): as the sequence (Q14671 828-1176 S1079H/N1080H/E1083P) above, with H252S, H253N, P256E, N295R, Y296H, Q299P counted along it
Sequence of PUM1 PUF domain R4-CNC (Q14671 828-1176 N971C/H972N/Q975C): as the sequence (Q14671 828-1176 S1079H/N1080H/E1083P) above, with N144C, H145N, Q148C, H252S, H253N, P256E counted along it
Sequence of PUM1 PUF domain R3-CYF (Q14671 828-1176 R936Y/Q939F): as the sequence (Q14671 828-1176 S1079H/N1080H/E1083P) above, with R109Y, Q112F, H252S, H253N, P256E counted along it
Sequence of PUM1 PUF domain R7-KRQ (Q14671 828-1176 S1079K/N1080R/E1083Q): as the sequence (Q14671 828-1176 S1079H/N1080H/E1083P) above, with H252K, H253R, P256Q counted along it
Sequence of PUM1 PUF domain R3-FSG (Q14671 828-1176 C935F/R936S/Q939G): as the sequence (Q14671 828-1176 S1079H/N1080H/E1083P) above, with C108F, R109S, Q112G, H252S, H253N, P256E counted along it
Sequence of PUM1 PUF domain R5-QVR (Q14671 828-1176 C1007Q/R1008V/Q1011R): as the sequence (Q14671 828-1176 S1079H/N1080H/E1083P) above, with C180Q, R181V, Q184R, H252S, H253N, P256E counted along it
Sequence of PUM1 PUF domain R1-SGR (Q14671 828-1176 R864G/Q867R): as the sequence (Q14671 828-1176 S1079H/N1080H/E1083P) above, with R37G, Q40R, H252S, H253N, P256E counted along it
Sequence of PUM1 PUF domain R4-CPC (Q14671 828-1176 N971C/H972P/Q975C): as the sequence (Q14671 828-1176 S1079H/N1080H/E1083P) above, with N144C, H145P, Q148C, H252S, H253N, P256E counted along it

In the case of “GGCUAGAACUAGUGGAUCCCCCGGCGCCCGGCGGCUCGAGCCCGGGUAAGUCUAAAUAGUCUGCAUGCCGCCGGGCGCCAUGCCUGCAGGUCGACUCUAGAAAACAUG”, the results for the binding signal in the assay with PUM1 PUF domain R7-KRQ and in the assay with PUM1 PUF domain R7-HHP were 2.89 log2 enrichment (interaction score) and 2.54 log2 enrichment (interaction score), respectively.

Consider “GGCUAGAACUAGUGGAUCCCCCGGCGCCCGGCGGCUCGAGCCCGGGUAAGUGUAAAUCGUCUGCAUGCCGCCGGGCGCCAUGCCUGCAGGUCGACUCUAGAAAACAUG”, for which the binding signal with PUM1 PUF domain R1-SGR was 3.72 log2 enrichment (interaction score).

As to “GGCUAGAACUAGUGGAUCCCCCGGCGCCCGGCGGCUCGAGCCCGGGUAAGUGUAUAUAGUCUGCAUGCCGCCGGGCGCCAUGCCUGCAGGUCGACUCUAGAAAACAUG”, the binding signal with PUM1 PUF domain R4-CNC was 3.13 log2 enrichment (interaction score).

Take “GGCUAGAACUAGUGGAUCCCCCGGCGCCCGGCGGCUCGAGCCCGGGUAAGUGUAAAUAGUCUGCAUGCCGCCGGGCGCCAUGCCUGCAGGUCGACUCUAGAAAACAUG”: the results for the binding signal with PUM1 PUF domain R3-CYF and with PUM1 PUF domain R8-RHP were 5.41 log2 enrichment (interaction score) and 5.42 log2 enrichment (interaction score), respectively.

For the sequence “GGCUAGAACUAGUGGAUCCCCCGGCGCCCGGCGGCUCGAGCCCGGGUAAGUGUCAAUAGUCUGCAUGCCGCCGGGCGCCAUGCCUGCAGGUCGACUCUAGAAAACAUG”, the binding signal with PUM1 PUF domain R5-QVR is 3.01 log2 enrichment (interaction score).

With “GGCUAGAACUAGUGGAUCCCCCGGCGCCCGGCGGCUCGAGCCCGGGUAAGUGUAAGUAGUCUGCAUGCCGCCGGGCGCCAUGCCUGCAGGUCGACUCUAGAAAACAUG”, the binding signal with PUM1 PUF domain R3-FSG was 3.59 log2 enrichment (interaction score).

For the sequence “GGCUAGAACUAGUGGAUCCCCCGGCGCCCGGCGGCUCGAGCCCGGGUAAGUAUAAAUAGUCUGCAUGCCGCCGGGCGCCAUGCCUGCAGGUCGACUCUAGAAAACAUG”, the binding signal in the assay with PUM1 PUF domain R7-HHP is 2.33 log2 enrichment (interaction score).

With “GGCUAGAACUAGUGGAUCCCCCGGCGCCCGGCGGCUCGAGCCCGGGUAAGUGUACAUAGUCUGCAUGCCGCCGGGCGCCAUGCCUGCAGGUCGACUCUAGAAAACAUG”, the binding signal with PUM1 PUF domain R4-CPC was 2.9 log2 enrichment (interaction score).

On to “GGCUAGAACUAGUGGAUCCCCCGGCGCCCGGCGGCUCGAGCCCGGGUAAGCGUAAAUAGUCUGCAUGCCGCCGGGCGCCAUGCCUGCAGGUCGACUCUAGAAAACAUG”, for which the binding signal with PUM1 PUF domain R8-RHP was 5.5 log2 enrichment (interaction score).
